Results filed as inconclusive are left out. Entries that show only a call come without a potency. Active and inactive are the calls of the source. The call rests on the fitted dose curve; in most records, active means well fitted curve in the direction sought with a large enough effect; inconclusive means small, poorly fitted or top-dose-only effect, or another doubt; inactive means no such curve, though single readings can be large; an effect the other way counts as inactive or inconclusive.
Tests used:
[1] = target: Rap guanine nucleotide exchange factor 3 (Homo sapiens) (UniProt O95398); experiment: Confirmatory qHTS for antagonist of cAMP-regulated guanine nucleotide exchange factor 3 (EPAC1) (AID 1645880); settings: EPAC1 Rap1B-BODIPY-GDP exchange, fluorescence; series mostly up to 115 µM; further: nearly all actives have a fitted effect of over 55% in size
Method in brief: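 Nucleotide exchange uses 100 nM EPAC1, 250 nM RAP1B-BODIPY-GDP and 50 uM GDP, with compounds in a concentration-titration series. After 5 min at room temperature, fluorescence (480 nm ex/540 nm em) is read every 5 min for 30 min. Data are normalized to control ATA and DMSO.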

[2] = target: Rap guanine nucleotide exchange factor 3 (Homo sapiens) (UniProt O95398); experiment: Confirmatory qHTS for agonist of cAMP-regulated guanine nucleotide exchange factor 3 (EPAC1) (AID 1645881); settings: EPAC1 Rap1B BODIPY-GDP exchange fluorescence; series mostly up to 154 µM;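 further: EPAC1 catalysed release of BODIPY-GDP from Rap1B seen as fluorescence loss; nearly all actives have a fitted effect of over 75% in size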
[3] = target: Rap guanine nucleotide exchange factor 4 (Homo sapiens) (UniProt Q8WZA2); experiment: Confirmatory qHTS for agonist of cAMP-regulated guanine nucleotide exchange factor 4 (EPAC2) (AID 1645884); settings: EPAC2 GEF activity, Rap1B-BODIPY-GDP fluorescence; series mostly up to 154 µM;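 further: nucleotide exchange releases bodipy-GDP from Rap1 and this lowers its fluorescence; nearly all actives have a fitted effect of over 65% in size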
[4] = target: Rap guanine nucleotide exchange factor 4 (Homo sapiens) (UniProt Q8WZA2); experiment: Confirmatory qHTS for antagonist of cAMP-regulated guanine nucleotide exchange factor 4 (EPAC2) (AID 1645885); settings: EPAC2 Rap1B-BODIPY-GDP exchange fluorescence, biochemical; series mostly up to 12.7 µM; further: nearly all actives have a fitted effect of over 25% in size; further: potency means the concentration at half of the fitted maximal effect
[5] = target: Rap guanine nucleotide exchange factor 3 (Homo sapiens) (UniProt O95398); experiment: Counterscreen qHTS for antagonist of cAMP-regulated guanine nucleotide exchange factor 3 (EPAC1) (AID 1645888); settings: Rap1B-BODIPY-GDP nucleotide exchange, fluorescence; series mostly up to 154 µM;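 further: fluorescence loss as bound BODIPY-GDP is released from Rap1B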
Method in brief: (§1)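 Rap1B-BODIPY-GDP 250 nM + GDP 50 uM; cpds 7-pt, final 9.74 nM–152 uM (activator mode) or from 7.32 nM upwards (inhibitor mode); RT; FI 480/540 nm at 5 and 30 min, then ± cAMP, reread.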

[6] = target: Rap guanine nucleotide exchange factor 3 (Homo sapiens) (UniProt O95398); experiment: Counterscreen qHTS for agonist of cAMP-regulated guanine nucleotide exchange factor 3 (EPAC1) (AID 1645889); settings: EPAC1 Rap1B-BODIPY-GDP exchange, fluorescence; series mostly up to 154 µM; further: nearly all actives have a fitted effect of over 40% in size
Method in brief: as §1

Rap guanine nucleotide exchange factor 3 (Homo sapiens), sequence (O95398 whole entry, looked up): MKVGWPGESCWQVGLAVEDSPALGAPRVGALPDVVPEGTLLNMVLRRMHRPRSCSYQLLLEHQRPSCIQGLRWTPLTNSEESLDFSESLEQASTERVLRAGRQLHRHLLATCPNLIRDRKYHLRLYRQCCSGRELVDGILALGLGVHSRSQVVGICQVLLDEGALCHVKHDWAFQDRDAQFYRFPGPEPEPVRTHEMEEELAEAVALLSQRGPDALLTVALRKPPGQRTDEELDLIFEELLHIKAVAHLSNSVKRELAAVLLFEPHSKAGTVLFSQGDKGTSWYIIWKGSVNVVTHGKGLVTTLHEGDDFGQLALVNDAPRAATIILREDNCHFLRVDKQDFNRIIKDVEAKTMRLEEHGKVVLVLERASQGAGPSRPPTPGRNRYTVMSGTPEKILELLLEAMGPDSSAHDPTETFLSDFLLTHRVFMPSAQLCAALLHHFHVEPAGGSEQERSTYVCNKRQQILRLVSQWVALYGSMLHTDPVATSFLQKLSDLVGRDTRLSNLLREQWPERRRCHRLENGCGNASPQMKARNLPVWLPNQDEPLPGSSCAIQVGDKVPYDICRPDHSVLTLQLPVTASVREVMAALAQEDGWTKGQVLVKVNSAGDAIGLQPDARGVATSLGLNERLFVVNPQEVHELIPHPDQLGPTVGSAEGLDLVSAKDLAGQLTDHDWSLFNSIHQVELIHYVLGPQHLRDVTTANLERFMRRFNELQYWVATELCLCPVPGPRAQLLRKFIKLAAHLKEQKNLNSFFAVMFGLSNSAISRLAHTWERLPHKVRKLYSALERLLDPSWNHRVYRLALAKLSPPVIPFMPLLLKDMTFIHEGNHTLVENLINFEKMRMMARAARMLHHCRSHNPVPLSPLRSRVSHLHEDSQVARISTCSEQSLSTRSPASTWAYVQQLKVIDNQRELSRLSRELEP
Rap guanine nucleotide exchange factor 4 (Homo sapiens), sequence (Q8WZA2 whole entry, looked up): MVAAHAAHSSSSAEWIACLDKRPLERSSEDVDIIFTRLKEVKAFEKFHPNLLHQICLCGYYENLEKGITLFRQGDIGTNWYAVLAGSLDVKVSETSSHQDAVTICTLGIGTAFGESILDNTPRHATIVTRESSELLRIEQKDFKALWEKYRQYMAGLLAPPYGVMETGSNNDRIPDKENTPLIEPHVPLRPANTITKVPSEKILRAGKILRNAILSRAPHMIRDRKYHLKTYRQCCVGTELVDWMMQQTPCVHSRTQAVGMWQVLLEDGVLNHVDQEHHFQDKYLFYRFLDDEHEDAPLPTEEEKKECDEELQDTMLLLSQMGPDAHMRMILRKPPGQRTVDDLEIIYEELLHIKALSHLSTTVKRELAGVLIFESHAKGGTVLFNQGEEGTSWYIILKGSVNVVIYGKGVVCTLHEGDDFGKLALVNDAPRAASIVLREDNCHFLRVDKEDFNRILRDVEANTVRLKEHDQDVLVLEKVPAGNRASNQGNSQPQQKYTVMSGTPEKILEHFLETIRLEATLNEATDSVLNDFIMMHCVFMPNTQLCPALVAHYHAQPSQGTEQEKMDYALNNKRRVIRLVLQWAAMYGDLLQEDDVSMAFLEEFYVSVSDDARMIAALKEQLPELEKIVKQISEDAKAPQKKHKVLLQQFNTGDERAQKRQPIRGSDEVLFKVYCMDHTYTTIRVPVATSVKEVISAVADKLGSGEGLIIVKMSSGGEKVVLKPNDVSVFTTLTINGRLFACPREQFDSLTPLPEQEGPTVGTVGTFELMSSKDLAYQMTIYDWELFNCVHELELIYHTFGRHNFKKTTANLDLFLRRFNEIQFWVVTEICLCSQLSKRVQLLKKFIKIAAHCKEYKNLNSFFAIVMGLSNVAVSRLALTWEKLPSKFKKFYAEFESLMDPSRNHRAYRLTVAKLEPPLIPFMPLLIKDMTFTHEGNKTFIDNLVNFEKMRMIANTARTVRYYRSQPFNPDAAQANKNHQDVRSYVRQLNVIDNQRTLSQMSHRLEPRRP

Row | Structure (SMILES) | Potency [1] | Potency [2] | Potency [3] | Potency [4] | Potency [5] | Potency [6]
1 | CCC/C(=C1/c2ccccc2C(=O)N1c1ccccc1)c1cnc(OC)nc1 | inactive | inactive | inactive | 37.9 µM (active) | inactive | inactive
2 | CCOC(=O)c1ccc(N2C(=O)c3[nH]nc(-c4ccc(OCC)cc4)c3C2c2cccs2)cc1 (centres undefined) | inactive | inactive | inactive | inactive | inactive | inactive
3 | C=CCNC(=O)C1CC1(c1cccc(C)c1)c1cccc(C)c1 (centres undefined) | inactive | inactive | inactive | inactive | inactive | inactive
4 | CCC(C)NC(=O)CS(=O)Cc1nc(-c2ccccc2C)oc1C (centres undefined) | inactive | inactive | inactive | inactive | inactive | inactive

From PubChem BioAssay (NCATS)
